Screening results from PubChem BioAssay.
Only some compounds are listed: those with a hit (about 6.2% of all), similar ones and a draw of the others.
KB-V1 MDR tox: KB-V1 MDR subline cytotoxicity; KB-V1 MDR cells viability, CellTiter-Glo, 72 h; Potency, µM (highest dose often 46.1 µM), hits mostly cytotoxic; actives 3.4% (n = 400,000); AID 1347076; note: % is set by controls: 0 for no effect and ±100 for the full control effect; nearly all actives have a fitted effect of over 60% in size
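Cytotoxicity via CellTiter-Glo luminescence after 72 h compound exposure at 37 degrees C. Cells: drug-selected KB-V1 line, DMEM phenol-red free plus 10% FBS. Compounds tested at multiple concentrations; normalized data fitted to concentration-effect curves.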
S2 tox: viability counter-screen for ATXN expression inhibitors; S2 cells (HEK-293 line with an ATXN2-luciferase reporter) viability, CellTiter-Fluor protease fluorescence, 24 h; Potency, µM (highest dose often 56.7 µM), usual class: cytotoxic; actives 0.49% (n = 400,000); note: nearly all actives have a fitted effect of over 40% in size
ATXN2 expr inh: reduces ATXN2 reporter expression in HEK-293 cells; HEK-293 ATXN2-luciferase reporter, luminescence, 24 h; Potency, µM (doses to about 57 µM), for inactives: at the top dose activity change, negative = inhibition, usual class: inhibitors; actives 0.72% (n = 360,000); AID 1745845; note: % is set by controls: 0 for no effect and ±100 for the full control effect; nearly all actives have a fitted effect of over 55% in size
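ATXN2-luciferase reporter cells (luciferase flanked by upstream and downstream ATXN2 gene portions) were treated 24 h at 37 °C with compounds at up to 57 uM. SteadyGlo luminescence gave expression; GF-AFC fluorescence gave viability.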
KB-3-1 tox: kills parental KB-3-1 adenocarcinoma cells; Potency, µM (top dose mostly 46.1 µM), hits mostly cytotoxic; KB-3-1 viability, CellTiter-Glo ATP luminescence, 72 h; actives 1.4% (n = 400,000); note: % is set by controls: 0 for no effect and ±100 for the full control effect; nearly all actives have a fitted effect of over 60% in size
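Cytotoxicity in the drug-sensitive parental line KB-3-1 was scored as loss of CellTiter-Glo luminescence following 72 h incubation with compound. Values come from curve fitting of normalized concentration-response data.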
HT1080-NT tox: kills 2HG-producing HT-1080-NT fibrosarcoma cells. HT-1080-NT fibrosarcoma viability, CellTiter-Glo ATP luminescence, 48 h. Potency, µM (series often up to 46.1 µM), without a hit: top-dose activity, negative = less viability, hits mostly cytotoxic. actives 1.6% (n = 360,000). AID 686970;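 note: NT is the 2HG producing partner of a matched IDH1 knockdown line; 0% = DMSO-treated cells and -100% = media-only wells without cells; nearly all actives have a fitted effect of over 55% in size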
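Luminescent CellTiter-Glo readout after 48 hours of compound exposure at 37 degrees C defined viability of HT-1080-NT cells. Activity was normalized to DMSO wells and cell-free media wells; concentration-response curves were fitted and assigned curve classes.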
HT1080 IDH1KD tx: HT-1080 IDH1 knockdown cell toxicity (counter line); Potency, µM (top dose mostly 46.1 µM), for inactives: top-dose activity, negative = toxicity, actives largely listed as cytotoxic; AID 686971; HT-1080 IDH1 knockdown viability, ATP luminescence, 48 h; actives 2% (n = 360,000);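 note: 0% = DMSO wells and -100% = cell-free medium wells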
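Cytotoxicity counter-line: IDH1KD HT-1080, 48 h, CellTiter-Glo. Curves classed by r2, magnitude and activity.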
Numbers without * were called inactive; i = inactive; ? = inconclusive; . = no result given; [ ] = dose if it differs, or a comment. Calls come from the whole dose curve; as a rule, active = well fitted curve in the direction sought with a large enough effect; inconclusive = small, poorly fitted or top-dose-only effect, or another doubt; inactive = no such curve, though single readings can be large; an effect the other way counts as inactive or inconclusive. Potency is the fitted concentration of half-maximal effect.

SMILES	KB-V1 MDR tox	S2 tox	ATXN2 expr inh	KB-3-1 tox	HT1080-NT tox	HT1080 IDH1KD tx
Cc1cc(COc2ccccc2OCc2cc(C)no2)on1	11.6µM*	i	2.5%	i	-2.7%	5.1%
Cc1ccc(OCC(=O)Nc2sc3c(c2C#N)CC(C)(C)NC3(C)C)cc1	i	i	-16.2%	i	20.6µM*	?
O=C(NCCc1ccccc1)c1cc([N+](=O)[O-])ccc1N1CCOCC1	i	i	2.2%	i	-9.5%	-2.3%
O=C(COC(=O)c1c2c(nc3ccccc13)/C(=C\c1cccs1)CCC2)Nc1ccccc1	2.31µM*	i	-22.6%	11.6µM*	-12.3%	-28.0%
c1ccc(CCNc2nc3ccccc3n3nnnc23)cc1	i	i	15.4%	i	4.7%	22.9%
CCC(=O)Nc1nc2ccccc2n1Cc1ccccc1Cl	?	?	.	?	?	-14.3%
C[C@@H]1CC[C@@]2(OC1)O[C@H]1C[C@H]3[C@@H]4CC[C@H]5C[C@@H](O)CC[C@]5(C)[C@H]4CC(=O)[C@]3(C)[C@H]1[C@@H]2C	.	i[5.17 µM]	8.0%[5.55 µM]	.	.	.
COc1ccc(NC(=O)c2sc(=O)n(Cc3cccc(C(F)(F)F)c3)c2C)cc1OC	?	?	-40.0%	8.2µM*	-1.9%	?
Cc1ccc(NC(=O)c2c(N3CCCC3=O)c3cc(C)ccc3n2C)c(C)c1	i	i	-5.0%	i	.	.
CCOC(=O)C1=C(N)n2c(s/c(=C\c3cccs3)c2=O)=C(C(=O)OCC)C1c1cccs1 (centres undefined)	13µM*	i	-0.3%	10.3µM*	?	2.59µM*
Cc1cc(Nc2cc(Cl)ccc2C)n2nc(Cc3ccccc3)nc2n1	i	i	13.9%	i	.	.
CCCS(=O)(=O)c1ncc(Cl)c(C(=O)Nc2sc3c(c2C(=O)NCC)CCCC3)n1	i	.	.	?	.	.
CCc1ccc(C(=O)C[N+]2(C)CCOCC2)cc1	i	.	.	i	.	.
Cc1ccc(S(=O)(=O)CCC(=O)Nc2cccc(S(=O)(=O)N3CCCCCC3)c2)cc1	9.2µM*	?	-6.1%	?	3.2%	7.0%
COc1cccc2c1C(=O)/C(=C/c1ccc(N(C)C)cc1)C2	i	.	.	i	.	.
COc1cccc2cc(-c3nc(Nc4cccc(C)c4)sc3C)c(=O)oc12	i	i	3.4%	i	.	.
O=C(CCCOc1ccccc1)Nc1ccc(Cl)c(S(=O)(=O)N2CCOCC2)c1	?	i	-24.2%	?	-10.6%	-13.3%
Nc1nc2ccccc2n1Cc1ccc(F)cc1	.	i	-16.5%	.	.	.
Cn1c(SCC(=O)N/N=C/c2cccs2)nc2ccccc21	i	i	1.8%	i	1.8%	1.9%
CCOC(=O)C(=O)c1c(-c2ccccc2)nc2ccccn12	i	i	-3.8%	i	-5.8%	-4.3%
CCCCn1c(=N)n(CC(O)COc2ccc(C)cc2)c2ccccc21 (centres undefined)	?	.	.	17.8µM*	?	11.2µM*
CC(C)OCCCN1C(=O)c2[nH]nc(-c3ccccc3O)c2C1c1cccc(Cl)c1 (centres undefined)	16.4µM*	?	?	?	?	?
COc1cc2c(cc1OC)C(C)N(C(=O)c1ccc(C)o1)CC2 (centres undefined)	16.4µM*	i	-6.5%	?	?	?
CCc1cccc(C)c1NC(=O)c1cc(S(=O)(=O)N(C)Cc2ccccc2)ccc1F	?	?	-36.8%	i	.	.
O=C(Nc1ccc(C(=O)N2CCCCC2)cc1)c1nsc2ccccc12	i	?	-3.1%	?	.	.
SMILES	KB-V1 MDR tox	S2 tox	ATXN2 expr inh	KB-3-1 tox	HT1080-NT tox	HT1080 IDH1KD tx
Cc1cc(C(=O)COC(=O)c2ccc[nH]c2=O)c(C)n1C1CC1	i	?	41.7%	i	9.5%	7.6%
O=C(NCc1ccccc1)C(=O)Nc1nc(C23CC4CC(CC(C4)C2)C3)cs1	7.31µM*	i	-23.1%	?	-4.6%	-1.6%
Cc1ccc(CN2CCC(CO)(CC3CCCCO3)CC2)o1 (centres undefined)	i	?	-12.5%	i	7.0%	13.2%
CCOC(=O)c1c(NC(=O)CSc2nnc(CNC(=O)c3ccco3)n2C)sc2c1CCC2	20.6µM*	i	-5.4%	i	-2.0%	-20.4%
CC1CCC(CN2C(Nc3ccccc3)=NC[C@@H]2Cc2ccccc2)CC1 (some centres undefined)	i	?	15.8µM*	i	?	-24.9%
COc1cc(CN2CC(=O)N(c3ccc(C)cc3)C2=S)cc(OC)c1OC	10.3µM*	i	-1.9%	?	-6.0%	-7.2%
CC(C)C(NS(C)(=O)=O)c1nnc2n1CCN(Cc1ccnc3ccccc13)CC2 (centres undefined)	.	i	.	.	.	.
Cc1cc(NC(=O)c2ccc3c(c2)OCCO3)no1	i	i	11.2µM*	i	-29.4%	-27.9%
Cc1ccc(S(=O)(=O)N2CCCOC2CNC(=O)C(=O)NCCC2=CCCCC2)cc1 (centres undefined)	2.91µM*	i	-13.0%	?	-5.1%	-18.5%
COc1ccc(CNC(=O)CCc2c(C)c3cc4c(C)coc4cc3oc2=O)cc1	i	i	1.4%	i	.	.
CCOc1ccc(C(=O)Nc2cnn(Cc3ccc(Cl)c(Cl)c3)c2)cc1	2.59µM*	i	?	?	?	?
CC1CCCC(NC(=S)Nc2ccc(SC(F)F)cc2)C1C (centres undefined)	23.1µM*	i	?	18.4µM*	?	?
COc1ccc(CCNC(=O)c2ccc3nc(-c4ccco4)c(-c4ccco4)nc3c2)cc1OC	7.31µM*	i	?	?	?	?
CCC(C)n1c(SCC(=O)Nc2ccccc2C(F)(F)F)nc2ccsc2c1=O (centres undefined)	23.1µM*	i	-18.8%	i	-25.6%	-20.4%
Cc1cc(C)cc(Nc2ccc([N+](=O)[O-])nc2[N+](=O)[O-])c1	i	i	-8.6%	i	2.2%	13.6%
CCC(C(=O)Nc1ccccc1OC)n1nc(C)c2sc3ccccc3c2c1=O (centres undefined)	i	.	.	i	.	.
CC(C)Oc1ccc(C(=O)OC(C)C(=O)Nc2nc(-c3cccc([N+](=O)[O-])c3)cs2)cc1 (centres undefined)	i	i	.	i	-4.4%	-1.9%
CC1CCc2nc(NC(=O)c3ccc(S(=O)(=O)N4CCCc5ccccc54)cc3)sc2C1 (centres undefined)	?	i	-16.8%	i	1.3%	0.8%
CN1C(=O)/C(=C/c2cc(N=Nc3ccccc3)ccc2O)SC1=S	i	28.2µM*	?	i	1.5%	17.5%
c1ccc(Nc2nc(NCC3CCCO3)c3ccccc3n2)cc1 (centres undefined)	20.6µM*	?	-31.9%[11.3 µM]	16.4µM*	23.1µM*	18.4µM*
Cc1nc(-c2ccc(F)cc2)c(CC(=O)N(C)CC(=O)Nc2ccccc2Cl)s1	3.66µM*	i	-4.3%	i	0.3%	-12.0%
